Measured values reported in PubChem BioAssay AID623901 (Broad Institute, 2012).
The campaign covered roughly 340,000 compounds. About 470 (0.14%) were called active.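 Rule for the calls: active = mean activation of 30% or more, with every replicate also reaching 30%; inconclusive = mean activation of 30% or more but some replicate falls short; inactive = the rest.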 Many of the other results were omitted from the sample, so actives are more common in it than they were.

Experiment: miR-122 suppressors via Renilla sensor increase, primary screen, cell-based, Huh7 psiCHECK-miR122, Renilla luciferase, single point (AID 623901);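 note: 0% = median of neutral control wells and 100% = median of positive control wells; higher luciferase signal means stronger suppression of miR-122 activity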
Conditions: 48 h, at 12.5 µM, hits give high values

| Compound | activation |
| --- | --- |
| Cc1ccc(S(=O)(=O)Nc2ccc3ncccc3c2)cc1 | -146% (inactive) |
| C[C@H](O)C#Cc1ccc2c(c1)O[C@H](CN(C)C)[C@@H](C)CN([C@H](C)CO)S2(=O)=O | 4.16% (inactive) |
| COc1ccc(CN(C)C[C@@H]2Oc3ccc(NS(=O)(=O)c4ccc(OC)cc4)cc3C(=O)N([C@H](C)CO)C[C@H]2C)cc1 | -2.32% (inactive) |
| CCCC(=O)Nc1ccc2c(c1)C(=O)N(C)C[C@H](OC)[C@@H](C)CN[C@H](C)CO2 | 1.08% (inactive) |
| C[C@@H](O)C#Cc1ccc2c(c1)O[C@@H](CN(C)C)[C@@H](C)CN([C@@H](C)CO)S2(=O)=O | -3.26% (inactive) |
| C[C@H]1CN([C@@H](C)CO)S(=O)(=O)c2ccc(C#Cc3ccccc3F)cc2O[C@@H]1CN(C)C(=O)c1ccc2c(c1)OCO2 | 48% (active) |
| C[C@@H]1CN([C@@H](C)CO)S(=O)(=O)c2ccc(C#Cc3ccc(F)cc3)cc2O[C@H]1CN(C)S(C)(=O)=O | 0.672% (inactive) |
| COc1ccccc1-c1ccc2c(c1)O[C@H](CN(C)S(=O)(=O)c1ccc(C)cc1)[C@@H](C)CN([C@H](C)CO)S2(=O)=O | 2.3% (inactive) |
| Cc1ccc(NS(=O)(=O)c2cc3c(cc2C)NC(=O)CO3)cc1 | -92.7% (inactive) |
| CNC[C@@H]1Oc2cc(C#CC3CCCC3)ccc2S(=O)(=O)N([C@@H](C)CO)C[C@@H]1C | 32.4% (active) |
| CC1CCCCC1NC(=O)/C(C#N)=C/C=C/c1ccccc1[N+](=O)[O-] (stereo not drawn) | -102% (inactive) |
| COCC#Cc1cnc2c(c1)C(=O)N([C@@H](C)CO)C[C@@H](C)[C@H](CN(C)C(=O)Nc1ccccc1OC)O2 | -17.8% (inactive) |
| COCC#Cc1cnc2c(c1)C(=O)N([C@@H](C)CO)C[C@@H](C)[C@H](CN(C)C(=O)C1CCOCC1)O2 | -0.849% (inactive) |
| CCCC#Cc1ccc2c(c1)O[C@@H](CN(C)C(=O)c1cccnc1)[C@H](C)CN([C@H](C)CO)S2(=O)=O | -14.9% (inactive) |
| Cc1ccc(C(=O)Nc2ccccc2-c2ccccc2)cc1S(=O)(=O)Nc1ccccc1 | -94% (inactive) |
| Cc1ccc(S(=O)(=O)N(C)C[C@H]2Oc3ccc(NC(=O)CCC(F)(F)F)cc3C(=O)N([C@@H](C)CO)C[C@H]2C)cc1 | -99.9% (inactive) |
| C[C@H]1CN([C@@H](C)CO)C(=O)c2cc(-c3cccc(F)c3)cnc2O[C@@H]1CN(C)S(C)(=O)=O | -3.18% (inactive) |
| CCC(=O)N(C)C[C@@H]1Oc2cc(C#C[C@H](C)O)ccc2S(=O)(=O)N([C@@H](C)CO)C[C@H]1C | -2.5% (inactive) |
| C[C@@H]1CN([C@H](C)CO)C(=O)c2cc(-c3cccc(C(=O)N(C)C)c3)cnc2O[C@H]1CN(C)S(=O)(=O)c1ccc(F)cc1 | -4.18% (inactive) |
| CCOc1ccccc1NC(=O)Cn1nnc(C(=O)NCc2cccs2)c1N | -94.8% (inactive) |
| C[C@@H]1CN([C@@H](C)CO)C(=O)c2cc(-c3cncnc3)cnc2O[C@@H]1CN(C)Cc1ccncc1 | -14.3% (inactive) |
| C[C@H](CO)N1C[C@H](C)[C@@H](CN(C)Cc2cncnc2)Oc2cc(-c3ccccc3)ccc2S1(=O)=O | -27.5% (inactive) |
| C/C=C/c1cnc2c(c1)C(=O)N([C@H](C)CO)C[C@H](C)[C@@H](CN(C)CC1CCOCC1)O2 | 2.95% (inactive) |

| Compound | activation |
| --- | --- |
| CC(C)C(=O)Nc1ccc2c(c1)C(=O)N(C)[C@@H]1CC[C@@H](CC(=O)NCCc3ccccc3)O[C@H]1CO2 | 56.7% (active) |
| COCC#Cc1cnc2c(c1)C(=O)N([C@@H](C)CO)C[C@@H](C)[C@@H](CN(C)S(=O)(=O)c1cccc(OC)c1)O2 | -3.48% (inactive) |
| COc1ccc(S(=O)(=O)Nc2ccc(F)cc2)c(C)c1C | -231% (inactive) |
| C[C@H](CO)N1C[C@H](C)[C@H](CN(C)C(=O)Nc2ccc3c(c2)OCO3)Oc2ncc(C#Cc3cccc(F)c3)cc2C1=O | 5.6% (inactive) |
| O=C(Nc1cc(S(=O)(=O)Nc2ccc(Cl)cc2)ccc1O)c1ccc(F)cc1F | -118% (inactive) |
| C[C@H]1CN([C@@H](C)CO)C(=O)c2cc(Br)cnc2O[C@H]1CN(C)Cc1cccc(F)c1 | -14.9% (inactive) |
| Cc1ccc(OCC(=O)Nc2cccc3c2CCCC3)cc1C | -94.9% (inactive) |
| C[C@H](O)C#Cc1ccc2c(c1)O[C@H](CN(C)Cc1cccnc1)[C@@H](C)CN([C@H](C)CO)S2(=O)=O | -6.12% (inactive) |
| C[C@@H]1CN([C@H](C)CO)S(=O)(=O)c2ccc(C#CCC3CCCC3)cc2O[C@H]1CN(C)C(=O)CC1CC1 | -0.08% (inactive) |
| O=C(CNCCC1=CCCCC1)Nc1ccccc1N1CCCCCC1 | 76.7% (active) |
| CCOC(=O)c1c(S(=O)(=O)Nc2cccc(Cl)c2)c(C)n(C)c1C | -92% (inactive) |
| COc1ccc(C(CCN(Cc2ccc(OC)c(OC)c2)C(=O)CCl)c2ccccc2)cc1 (stereo not drawn) | 34.7% (active) |
| C[C@H]1CN([C@@H](C)CO)C(=O)c2cc(C#CC3(O)CCCC3)cnc2O[C@@H]1CN(C)C(=O)Cc1ccccc1 | 0.596% (inactive) |
| O=C(CC(F)(F)F)N1C[C@H]2[C@@H](c3ccccc31)[C@H](CO)N2C(=O)Cc1cccnc1 | 33.3% (active) |
| C[C@@H]1CN([C@@H](C)CO)S(=O)(=O)c2ccc(C#C[C@@H](C)O)cc2O[C@@H]1CN(C)C(=O)Cc1ccccn1 | 2.54% (inactive) |
| CO[C@H]1CN(C)C(=O)c2cc(NS(=O)(=O)c3ccccc3)ccc2OC[C@H](C)N(C)C[C@@H]1C | -1.29% (inactive) |
| COc1ccc(C(=O)N2C[C@@H]3[C@H](c4ccccc42)[C@H](CO)N3Cc2ccc3c(c2)OCO3)cc1 | -247% (inactive) |
| C[C@H]1CN([C@@H](C)CO)S(=O)(=O)c2ccc(-c3ccccc3)cc2O[C@H]1CN(C)C(=O)CC1CC1 | 4.7% (inactive) |
| O=C1c2ccccc2C2=Nc3ccccc3SC(c3ccccc3F)C12 (stereo not drawn) | -162% (inactive) |
| C[C@H](CO)N1C[C@H](C)[C@H](CN(C)Cc2ccccn2)Oc2ncc(C#CCc3ccccc3)cc2C1=O | -4.42% (inactive) |
| CCCN1C[C@@H](C)[C@@H](OC)CN(C)C(=O)c2ccc(NS(C)(=O)=O)cc2OC[C@@H]1C | -0.143% (inactive) |
| C/C=C/c1ccc2c(c1)O[C@H](CN(C)C(=O)c1ccc3c(c1)OCO3)[C@@H](C)CN([C@H](C)CO)S2(=O)=O | -10.3% (inactive) |
| C[C@H](CO)N1C[C@H](C)[C@H](CN(C)C(=O)Nc2cccc3ccccc23)Oc2ncc(C#Cc3ccccc3)cc2C1=O | 8.08% (inactive) |

| Compound | activation |
| --- | --- |
| COCC#Cc1ccc2c(c1)O[C@H](CN(C)C(=O)C1CCOCC1)[C@@H](C)CN([C@@H](C)CO)S2(=O)=O | -2.66% (inactive) |
| Cc1ccc(S(=O)(=O)Nc2ccc3c(c2)CC(=O)N([C@@H](C)CO)C[C@H](C)[C@H](CN(C)Cc2ccc(C(=O)Nc4ccccc4N)cc2)O3)cc1 | -252% (inactive) |
| CCC(=O)Nc1ccc2c(c1)OC[C@H](C)N(Cc1ccccc1F)C[C@H](C)[C@@H](OC)CN(C)C2=O | 3.89% (inactive) |
| C[C@H](CO)N1C[C@H](C)[C@@H](CN(C)C(=O)C2CC2)Oc2cc(C#CC3CC3)ccc2S1(=O)=O | -21% (inactive) |
| CCC(=O)N(C)C[C@@H]1Oc2ncc(C#CCC3CCCC3)cc2C(=O)N([C@@H](C)CO)C[C@H]1C | 7.03% (inactive) |
| Cc1cc(C)cc(NS(=O)(=O)c2ccc(F)cc2)c1 | -117% (inactive) |
| C[C@H](O)C#Cc1ccc2c(c1)O[C@@H](CN(C)Cc1cncnc1)[C@H](C)CN([C@H](C)CO)S2(=O)=O | 0.702% (inactive) |
| O=C(Nc1ccc(F)cc1)N1CCCCN2[C@H](CO)[C@H](c3ccc(C#Cc4ccccc4)cc3)[C@H]2C1 | 34.6% (active) |
| COc1ccc(F)cc1S(=O)(=O)Nc1ccc2c(c1)OCO2 | -99.7% (inactive) |
| O=C(CCc1ccc(S(=O)(=O)NC2CCCCC2)cc1)NCc1ccccc1 | -101% (inactive) |
| C[C@H](CO)N1C[C@H](C)[C@@H](CN(C)CC2CCOCC2)Oc2ncc(C#Cc3ccc(F)cc3)cc2C1=O | 4.08% (inactive) |
| CS(=O)(=O)N(CC(=O)Nc1ccc(Cl)c(Cl)c1)C1CCCCC1 | -174% (inactive) |
| C[C@@H]1CN([C@@H](C)CO)C(=O)c2cc(-c3cncnc3)cnc2O[C@H]1CN(C)Cc1cncnc1 | 9.2% (inactive) |
| CCCC#Cc1ccc2c(c1)O[C@H](CN(C)C(=O)CC)[C@@H](C)CN([C@H](C)CO)S2(=O)=O | -45.7% (inactive) |
| C[C@H](CO)N1C[C@H](C)[C@H](CN(C)S(=O)(=O)c2cccc(F)c2)Oc2ncc(/C=C/c3ccccc3)cc2C1=O | -2.26% (inactive) |
| C[C@H](CO)N1C[C@H](C)[C@@H](CN(C)C(=O)C2CCOCC2)Oc2cc(-c3ccc(C(=O)N(C)C)cc3)ccc2S1(=O)=O | -12.2% (inactive) |
| COc1ccccc1-c1ccc2c(c1)O[C@@H](CN(C)C(=O)Nc1ccccc1)[C@H](C)CN([C@@H](C)CO)S2(=O)=O | -1.07% (inactive) |
| C[C@@H]1CN([C@@H](C)CO)C(=O)c2cc(-c3ccc(F)cc3)cnc2O[C@@H]1CN(C)Cc1ccc(C(=O)O)cc1 | 1.12% (inactive) |
| COc1ccc(OC)c(-n2cc3c(=O)n(C)c(=O)n(C)c3c2)c1 | -102% (inactive) |
| CCCNc1ncnc2sc(C)c(C)c12 | -122% (inactive) |
| COCCn1c(SCC(=O)c2[nH]c(C)c(C(C)=O)c2C)nc2ccccc2c1=O | -272% (inactive) |
| O=C(CN1CCOCC1)Nc1cc(Cl)ccc1Cl | -101% (inactive) |
